Results on 18 compounds are retold here after PubChem BioAssay (EPA / NIEHS).

Each structure is given as a SMILES string. Active and inactive are the calls of the source. The calls were made as follows: active = hit-call score of the fitted dose curve at least 0.9, where 1 is the maximum; inconclusive = response in the unintended direction; inactive = score below 0.9.

By AC50 is commonly meant the concentration giving half of the maximal activity seen.

For this assay, the target named is human CYP1A2, CYP1A2 (gene 1544) (UniProt P05177). The assay can be described thus: NVS_ADME_hCYP1A2: NovaScreen (NVS) CYP450-related Enzyme Activity (ADME) Assay for human CYP1A2 (AID 2283102).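 As to AC50: potency for inhibition since loss of fluorescence marks reduced CYP1A2 activity.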 The procedure: NVS_ADME_hCYP1A2 is a biochemical, single-readout assay that uses extracted gene-proteins from insect cells in a cell-free assay. Measurements were taken 0.5 hour after chemical dosing in a 96-well plate.NVS_ADME_hCYP1A2 is one of one assay component(s) measured or calculated from the NVS_ADME_hCYP1A2 assay. It is designed to make measurements of enzyme activity, a form of enzyme reporter, as detected with fluorescence intensity signals by Fluorescence technology.Data from the assay component NVS_ADME_hCYP1A2 was analyzed into 1 assay endpoint. This assay endpoint, NVS_ADME_hCYP1A2, was analyzed in the positive analysis fitting direction relative to Acetonitrile as the negative control and baseline of activity. Using a type of enzyme reporter, loss-of-signal activity can be used to understand changes in the enzymatic activity as they relate to the gene CYP1A2. Furthermore, this assay endpoint can be referred to as a primary readout, because this assay has produced multiple assay endpoints where this one serves a enzymatic activity function. To generalize the intended target to other relatable targets, this assay endpoint is annotated to the cyp intended target family, where the subfamily is xenobiotic metabolism.
Sequence of human CYP1A2, CYP1A2 (gene 1544) (P05177 whole entry, looked up): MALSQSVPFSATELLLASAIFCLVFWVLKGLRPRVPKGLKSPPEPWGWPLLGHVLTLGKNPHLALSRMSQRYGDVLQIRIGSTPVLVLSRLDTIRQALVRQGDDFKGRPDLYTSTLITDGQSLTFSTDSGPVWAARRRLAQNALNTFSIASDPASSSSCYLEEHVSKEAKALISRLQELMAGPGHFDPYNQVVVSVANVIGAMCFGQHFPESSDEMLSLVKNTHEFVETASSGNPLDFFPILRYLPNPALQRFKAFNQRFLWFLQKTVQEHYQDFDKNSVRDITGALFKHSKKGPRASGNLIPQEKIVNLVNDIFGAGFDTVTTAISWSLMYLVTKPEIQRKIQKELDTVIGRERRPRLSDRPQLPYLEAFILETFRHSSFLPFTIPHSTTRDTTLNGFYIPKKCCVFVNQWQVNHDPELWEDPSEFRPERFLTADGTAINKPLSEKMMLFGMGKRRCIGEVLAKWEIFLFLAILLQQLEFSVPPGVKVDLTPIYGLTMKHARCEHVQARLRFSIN
Binding assays used specific radioligands (tritiated, iodinated) with non-radioactive competitive displacement ligands in agonist or antagonist protocols (as indicated) and various reference compounds and inhibitors to titrate specific binding to receptors and transporters. Most enzyme assays (CYPs, kinases, phosphatases, proteases, HDACs) used recombinant protein and specific substrates (fluorescence mostly, some colorimetric and radioactive) and inhibitors, followed by a biochemical separation of substrate and product. All assays for the biochemical HTS were initially run in duplicate at a single concentration (10 uM for CYP450 assays and 25 uM for all others). […] Each assay was run with positive and negative controls, and concurrent controls on every plate. The follow-up (secondary) screen tested active chemical-pairs in concentration series, as well as a few additional assays not tested in the primary screen, some selected negative inactives, and several cases re-run in the concentration series for confirmatory purposes.
Take `CN(C)C(=O)Nc1ccc(Cl)cc1`: the AC50 is 6.62 µM (active).

On to `O=C(Nc1ccccc1)c1ccccc1I`, for which the compound was classed as inactive.

Turning to `CC(C)(C)C(O)(CCc1ccc(Cl)cc1)Cn1cncn1` (stereo not drawn), the compound was called inactive.

As to `CCOC(=O)[C@]1(c2ccccc2)Oc2ccccc2[C@@H]1N`, the AC50 was 5.07 µM (active).

`CC(C)COC(=O)c1ccccc1C(=O)OCC(C)C`: the half-maximal activity concentration (AC50) is 7.52 µM (active).

In the case of `Cc1cc(N=Nc2ccccc2C)ccc1N`, the AC50 was 0.858 µM (active).

Take `COP(=S)(OC)SCN1C(=O)c2ccccc2C1=O`: the AC50 was 3.71 µM (active).

Take `N#CC(Br)(Br)C(N)=O`: the compound was classed as inactive.

Take `c1ccc2c(c1)-c1cccc3cccc-2c13`: the AC50 is 7.21 µM (active).

Take `[Cl-].[Cl-].[Hg+2]`: the AC50 was 0.998 µM (active).

With `Cc1cccc(N)c1N`, the AC50 is 6.94 µM (active).

`CCCCCCCCn1sccc1=O`: the concentration at half-maximal activity (AC50) is 5.97 µM (active).

In the case of `Oc1ccc2ccc3cccc4ccc1c2c34`, the AC50 was 0.275 µM (active).

Turning to `CCCCOC(=O)c1ccccc1C(=O)OCc1ccccc1`, the half-maximal activity concentration (AC50) is 6.71 µM (active).

`Nc1ccc(Cl)cc1N`: the AC50 was 7.31 µM (active).

On to `CCOc1cccc(C2(N3CCN(c4ccccc4)CC3)CCC(C)CC2)c1` (stereo not drawn), for which the compound was called inactive.

Turning to `O=[N+]([O-])C(Br)(CO)CO`, the half-maximal activity concentration (AC50) is 3.15 µM (active).

As for `Nc1ccc(N=Nc2ccccc2)cc1`, the compound was called inactive.
